We go through 38 compounds from the supplement of paper PMC9177965.

“And” between values parts separate entries of the source, which are not always exact repeats. Equal entries are not always repeated.

In this assay the test system is HT29 sg-Ctrl (RNF43 wildtype). The experiment in a line: cell viability activity relative to DMSO (negative = inhibition); higher = more viable cells (less growth inhibition). Particulars: 5 µM; 96 h. The protocol: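 Broad Repurposing Library primary screen at a single dose of 5 uM. HT29 sg-Ctrl and HT29 RNF43 G659fs CRISPR-edited isogenic cells were seeded at 2500 cells/well in 384-well plates in duplicate and treated for 96 h. Viability was read by CellTiter-Glo and reported as % activity relative to DMSO, with MG132 as the positive control (negative = growth inhibition).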
Turning to `Clc1ccc(CSC(Cn2ccnc2)c2ccc(Cl)cc2Cl)cc1` (stereo not drawn), the cell viability activity is -29%.

On to `COC(=O)C[C@](O)(CCCC(C)(C)O)C(=O)O[C@@H]1C(OC)=C[C@]23CCCN2CCc2cc4c(cc2[C@H]13)OCO4`, for which the cell viability activity is -86.7%. In the case of `Cc1cc(OCc2nc(-c3ccccc3Cl)cs2)ccc1OCC(=O)O` it was -31.1%. Consider `O=C1[C@H](Cc2ccc(O)cc2)N2C(=O)CCN(C(=O)NCc3ccccc3)[C@H]2CN1Cc1cccc2ccccc12`, for which the cell viability activity is -41.8%. As to `NS(=O)(=O)C#Cc1ccccc1`, the cell viability activity was -72.2%. Regarding `Nc1nccc2c1ncn2[C@@H]1C=C(CO)[C@@H](O)[C@H]1O`, the cell viability activity was -40.1%. In the case of `CC(C)(C)c1ccc(C(=O)CCCN2CCC(OC(c3ccccc3)c3ccccc3)CC2)cc1` it was -92.1%.

For `Cc1ccccc1N(C)C(=O)c1ccc([S+]([O-])c2nccs2)c([N+](=O)[O-])c1` (stereo not drawn), the cell viability activity is -22.7%.

On to `NS(=O)(=O)OC[C@@H]1C[C@@H](n2ccc3c(N[C@H]4CCc5ccccc54)ncnc32)C[C@@H]1O`, for which the cell viability activity was -63.2%. For `CN(C)C/C=C/C(=O)Nc1ccc(C(=O)Nc2cccc(Nc3ncc(Cl)c(-c4c[nH]c5ccccc45)n3)c2)cc1`, the cell viability activity is -86.4%.

Take `CC(C)(C)CC(C)(C)c1ccc(OCCOCC[N+](C)(C)Cc2ccccc2)cc1`: the cell viability activity is -97.2%. In the case of `Cc1cc(C2CCCCC2)n(O)c(=O)c1` it was -83.4%; in that of `NCCCCNCCCN`, -2.46%. In the case of `CC(=O)[C@]1(O)Cc2c(O)c3c(c(O)c2[C@@H](O[C@H]2C[C@H](N)[C@H](O)[C@H](C)O2)C1)C(=O)c1ccccc1C3=O` it was -93% and -97.3%; in that of `COC(=O)C1=C(C#N)NC(C)=C(C(=O)OC(C)C)C1c1cccc([N+](=O)[O-])c1` (stereo not drawn), -65.8%.

For `COc1cccc2c1C(=O)c1c(O)c3c(c(O)c1C2=O)C[C@@](O)(C(C)=O)C[C@@H]3O[C@H]1C[C@H](N)[C@H](O)[C@H](C)O1`, the cell viability activity is -96.9% and -95.8% and -96%. In the case of `CN1CCC(CNc2ccc3ncc(-c4cccc(OC(F)(F)F)c4)n3n2)CC1`, the cell viability activity is -52.2%. Regarding `CCOc1cc2ncc(C#N)c(Nc3ccc(OCc4cccc(F)c4)c(Cl)c3)c2cc1NC(=O)/C=C/CN(C)C`, the cell viability activity is -28.1%. In the case of `Cn1ncc(Cl)c1-c1cc(C(=O)N[C@H](CN)Cc2ccc(F)c(F)c2)oc1Cl`, the cell viability activity is -61.1%.

Turning to `Cc1c(C2CCN(CCc3ccccc3)CC2)noc1-c1ccc(Cl)cc1`, the cell viability activity is -39.7%.

With `CCCCCCCCCc1ccc(OCCOCCOCCOCCOCCOCCOCCOCCOCCO)cc1`, the cell viability activity is -22.3%. Consider `COc1cccc(Nc2ncnn3ccc(CN4CC[C@@H](N)[C@H](O)C4)c23)c1`, for which the cell viability activity was -31.4%. `Nc1ccc2cc3ccc(N)cc3nc2c1`: the cell viability activity is -47.4%.

In the case of `CCOc1ccc(Cc2nccc3cc(OCC)c(OCC)cc23)cc1OCC`, the cell viability activity was -25.2%. With `Cn1cc(C2=C(c3cn(CCCSC(=N)N)c4ccccc34)C(=O)NC2=O)c2ccccc21`, the cell viability activity is -73.6%.

`CC(C)(C)c1ccc(-c2nc3ccccc3[nH]2)cc1`: the cell viability activity is -67.1%. In the case of `Cc1cc(I)ccc1Nc1c(C(=O)NOCC2CC2)cc(F)c(F)c1F` it was -71.6%. In the case of `CC(C)C[C@H](NC(=O)[C@H](CCc1ccccc1)NC(=O)CN1CCOCC1)C(=O)N[C@@H](Cc1ccccc1)C(=O)N[C@@H](CC(C)C)C(=O)[C@@]1(C)CO1` it was -96.6%.

`CC(C)c1cc(C(C)C)c(-c2csc(N(CCN(C)C)Cc3cccnc3)n2)c(C(C)C)c1`: the cell viability activity is -63.4%.

With `COc1cc(Nc2ncc(F)c(Nc3ccc4c(n3)NC(=O)C(C)(C)O4)n2)cc(OC)c1OC`, the cell viability activity was -37.3%.

Turning to `CC[C@H](CC#N)OC(=O)N[C@@H](C)c1cccc(NC(=O)Nc2ccc(-c3cnco3)c(OC)c2)c1`, the cell viability activity was -55.9%. In the case of `Nc1ccn([C@@H]2O[C@H](CO)[C@@H](O)C2(F)F)c(=O)n1` it was -67.1%; in that of `C[C@]12CC[C@@H]3c4ccc(O)cc4C[C@@H](CCCCCCCCC[S+]([O-])CCCC(F)(F)C(F)(F)F)[C@H]3[C@@H]1CC[C@@H]2O` (stereo partly drawn), -38.5%. In the case of `CC(C)OC(=O)OCOP(=O)(CO[C@H](C)Cn1cnc2c(N)ncnc21)OCOC(=O)OC(C)C` it was -48.3%; in that of `Cc1ccc(C(=O)N(CCCN)[C@@H](c2oc3cc(Cl)ccc3c(=O)c2Cc2ccccc2)C(C)C)cc1`, -78.3%; in that of `COc1cc2nc(N3CCC(N4CCCCC4)CC3)nc(NC3CCCCCC3)c2cc1OC`, -95.5%.

Turning to `CN(C)C/C=C/C(=O)Nc1cccc(C(=O)Nc2cccc(Nc3ncc(Cl)c(-c4c[nH]c5ccccc45)n3)c2)c1`, the cell viability activity was -94.7%. Regarding `COc1cccc2c1C(=O)c1c(O)c3c(c(O)c1C2=O)C[C@@](O)(C(=O)CO)C[C@@H]3O[C@H]1C[C@H](N)[C@H](O)[C@H](C)O1`, the cell viability activity was -89.6% and -89.8% and -68.3%.
